Measured values taken from PubChem BioAssay AID504773 (Broad Institute, 2011).
Potency and affinity values are given separately. Active and inactive are the calls of the source.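 The calls were made as follows: active = polarization signal falls with dose and the fitted half-maximal concentration is at or below ten times the sample's top valid dose; inconclusive = flat curve at 30 to 70% inhibition, or poor fit; inactive = signal rises, flat within 30%, or potency beyond limit.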

These molecules were tested against Golgi-associated PDZ and coiled-coil motif-containing protein (Homo sapiens) (UniProt Q9HD26) (assay: potency against CAL PDZ-peptide interaction – biochemical, fluorescence polarization, Cerulean-tagged CAL PDZ, cherry-picks, dose response (AID 504773)). Details: CAL PDZ-peptide binding, 1 h; series mostly up to 50 µM.

SMILES	outcome
CSc1ccc(CNCCCSc2ncccn2)cc1	inactive
CCC1C(=O)NCCN1C(=O)CCc1nnc(CCc2ccc(OC)cc2)o1 (configuration not stated)	inactive
CCN(C(=O)CSc1ncccc1C(=O)O)C1CCCCC1	inactive
Cc1cc(C(=O)Nc2ccccc2Cl)c2ccccc2n1	inactive
Oc1ccccc1N=Cc1c(O)ccc2oc3c(c12)CCCC3	inactive
O=C(COC(=O)CNC(=O)c1cccc([N+](=O)[O-])c1)NCc1ccco1	inactive
CCOC(=O)c1ccc(NC(=S)N2CCCC(C(=O)N3CCCC3)C2)cc1 (configuration not stated)	inactive
Cc1cc(C)nc(/N=C(\N)N2CCc3ccccc32)n1	inactive
CC(C)c1ccc(CNC(=O)C(=O)NCCCn2ccnc2)cc1	inactive
O=C(CN1C(=O)NC2(CCCC2)C1=O)Nc1ccc(F)c(F)c1F	inactive
CCc1ccc(C2CC(=O)N(c3cccc(F)c3)C3=C2C(=O)OC3)cc1 (configuration not stated)	inactive
COn1c(SCc2ccccc2)nc2ccccc2c1=O	inactive
Cc1ccnc2nc(C(=O)OCCOc3ccc(F)cc3)nn12	inactive
COC(=O)N/N=C/c1sc(N2CCCCC2)nc1-c1cccs1	inactive
COc1ccc(CN2CN(C3CCCC3)CSC2=S)cc1	inactive
O=C(OCC(=O)N1CCOCC1)c1ccc[nH]c1=O	inactive
CC1(C2CC2)NC(=O)N(CC(=O)NCC(=O)Nc2ccc(F)c(F)c2F)C1=O (configuration not stated)	inactive
Cc1cc(NC(=O)CSc2nnc(-c3ccccc3)c(-c3ccccc3)n2)no1	inactive
COc1cc(C(=O)ON=C2C(C)=CC(=O)C=C2C)cc(OC)c1OC	inactive

SMILES	outcome
N/C(=N\OC(=O)Cc1ccccc1[N+](=O)[O-])c1cccnc1	inactive
COc1ccc(OC)c(NC(=O)CS(=O)(=O)Cc2ccccc2)c1	inactive
CN(C)CCNC(=O)COc1cccc2c1OC(C)(C)C2	inactive
CC1Cc2ccccc2N1C(=O)CNc1ccccc1N1CCCCC1 (configuration not stated)	inactive
Cc1ccccc1N1CCN(S(=O)(=O)c2ccccc2)CC1	inactive
CCC(=O)Nc1ccc(S(=O)(=O)NCc2ccco2)cc1	inactive
O=C(O)c1[nH]c2ccccc2c1C(c1ccccc1)c1c(C(=O)O)[nH]c2ccccc12	inactive
CCOc1ccc(NC(=O)c2nsc(Cl)c2Cl)cc1	inactive
O=C(c1ccccc1Cl)N(Cc1ccc(Cl)c(Cl)c1)N1C(=O)CCCC1=O	inactive
Cc1cccc(Nc2nc(-c3ccc(F)cc3)cs2)n1	inactive
C(=N\N1CCOCC1)/c1nc(-c2ccccc2)n2ccccc12	inactive
CCOC(=O)CCNC(=O)N1CCCC(CNS(=O)(=O)Cc2ccccc2)C1 (configuration not stated)	inactive
O=C(Nc1cc(Cl)ccc1N1CCOCC1)c1ccc2c(c1)OCCO2	inactive
Cc1c(C)c2cc3c4c(oc3c(C)c2oc1=O)CCCC4	inactive
CC(=O)NC(Cc1ccccc1)C(C)=O (configuration not stated)	inactive
O=C(CN1CC[n+]2c(-c3cccs3)csc21)c1ccc(-c2ccccc2)cc1	inactive
COc1cc(C2NC(=O)NC(C)=C2C(=O)OC2CCCCC2)cc(Br)c1O (configuration not stated)	inactive
Cc1cccc(C(=O)Nc2ccc(C(=O)/C=C/c3ccncc3)cc2)c1	inactive
